# In PubChem BioAssay (NCI):
# About 79,000 compounds went through this panel and 15% of them were active in at least one assay; those are over-represented in the sample as a whole. A number with no mark means an inactive call. The source made the active and inactive calls. Cut-off read from the data, not from the text of the source: active = growth inhibition above about 70%; inactive = the rest.
# Assays:
# [1] = NCI Yeast Anticancer Drug Screen. Data for the rad52 strain (AID 147);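 note: 0% = growth of vehicle-treated control cultures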; conditions: S. cerevisiae rad52 mutant growth inhibition, hits give high values
# Method in brief: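 Screen used a yeast mutant impaired in DNA repair. After compound exposure, growth was measured. Values reflect inhibition compared with vehicle-treated cells.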
# [2] = NCI Yeast Anticancer Drug Screen. Data for the wt1 strain (AID 149);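 note: 0% = growth of vehicle-treated wt1 cultures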; conditions: S. cerevisiae wt1 strain (SPY 50644) growth inhibition, hits give high values
# Method in brief: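 Readout: yeast growth inhibition, normalised to vehicle controls, in the wt1 strain exposed to test compounds.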
# [3] = NCI Yeast Anticancer Drug Screen. Data for the rad50EPP+ strain (AID 151);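 note: 0% = growth of vehicle-treated control cultures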; conditions: S. cerevisiae rad50 mutant strain, hits give high values
# Method in brief: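 Exposing the rad50EPP+ strain to each compound, growth was compared with vehicle-only cultures to give inhibition.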
# [4] = NCI Yeast Anticancer Drug Screen. Data for the mgt1 strain (AID 153); conditions: S. cerevisiae mgt1 mutant growth inhibition, hits give high values
# Method in brief: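 Genetically defined yeast (mgt1) treated with compound; inhibition of growth expressed against vehicle-treated controls.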
# [5] = NCI Yeast Anticancer Drug Screen. Data for the rad50 strain (AID 155);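 note: 0% = growth of vehicle-only cultures of the same strain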; conditions: S. cerevisiae rad50 strain growth inhibition, hits give high values
# Method in brief: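 Compounds were tested on a yeast strain with an engineered DNA damage repair alteration; the reported value is growth inhibition normalised to vehicle treatment.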
# [6] = NCI Yeast Anticancer Drug Screen. Data for the mec2-1 strain (AID 157); conditions: S. cerevisiae mec2-1 strain, hits give high values
# Method in brief: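 Readout is yeast growth inhibition, normalised to vehicle-treated controls, in the mec2-1 strain exposed to compound.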
# [7] = NCI Yeast Anticancer Drug Screen. Data for the rad14 strain (AID 159);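 note: 0% = growth of vehicle-treated control cultures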; conditions: S. cerevisiae rad14 strain growth inhibition, hits give high values
# Method in brief: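 Compound-treated yeast with a defined DNA-repair lesion; growth inhibition normalised to vehicle-treated cultures.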
# [8] = NCI Yeast Anticancer Drug Screen. Data for the sgs1 mgt1 strain (AID 161);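 note: 0% = growth of cultures given vehicle only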; conditions: S. cerevisiae sgs1 mgt1 strain, hits give high values
# Method in brief: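 Yeast cells carrying a defined DNA-repair defect were exposed to test compounds. Growth inhibition was measured relative to vehicle-treated controls.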
# [9] = NCI Yeast Anticancer Drug Screen. Data for the CLN2oe strain (AID 163);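 note: 0% = growth of vehicle-only control cultures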; conditions: S. cerevisiae CLN2oe strain, hits give high values
# Method in brief: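 Values reflect how much compound exposure reduced yeast growth, referenced to vehicle-exposed cells. Assay organism is a strain with a defined genetic change affecting cell-cycle control.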
# [10] = NCI Yeast Anticancer Drug Screen. Data for the cln2 rad14 strain (AID 165);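 note: 0% = growth equal to vehicle treated cultures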; conditions: S. cerevisiae cln2 rad14 strain, hits give high values
# Method in brief: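 Relative to vehicle controls, growth inhibition of compound-treated cln2 rad14 yeast was recorded.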
# [11] = NCI Yeast Anticancer Drug Screen. Data for the bub3 strain (AID 167); conditions: S. cerevisiae bub3 mutant strain, hits give high values
# Method in brief: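 Growth of a checkpoint-deficient yeast mutant is measured after compound exposure. Values represent inhibition relative to vehicle.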
# [12] = NCI Yeast Anticancer Drug Screen. Data for the wt2 strain (AID 169);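 note: 0% = growth of vehicle-treated yeast cultures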; conditions: S. cerevisiae wt2 strain growth inhibition, hits give high values
# Method in brief: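 Values express reduction in yeast growth under compound treatment, referenced to vehicle-treated cells.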
# [13] = NCI Yeast Anticancer Drug Screen. Data for the mlh1 strain (AID 171);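 note: 0% = growth of vehicle-treated control cultures of the same strain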; conditions: S. cerevisiae mlh1 strain growth inhibition, hits give high values
# Method in brief: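 Steps: expose the defined-mutant yeast strain to compound; expose a parallel culture to vehicle; measure growth; express compound effect as inhibition relative to the vehicle culture.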
# [14] = NCI Yeast Anticancer Drug Screen. Data for the sgs1 strain (AID 173);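 note: 0% = growth of vehicle-only control cultures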; conditions: S. cerevisiae sgs1 mutant, hits give high values
# Method in brief: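 Treat defined-mutant yeast with compound; measure growth; calculate inhibition relative to vehicle-treated cells.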
# [15] = NCI Yeast Anticancer Drug Screen. Data for the mlh1 rad18 strain (AID 175); conditions: S. cerevisiae mlh1 rad18 strain growth inhibition, hits give high values
# Method in brief: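 Test agents were incubated with a yeast strain of defined genotype (DNA damage repair defect). Inhibition of growth was derived by comparison with vehicle-exposed cultures.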
# [16] = NCI Yeast Anticancer Drug Screen. Data for the rad18 strain (AID 177); conditions: S. cerevisiae rad18 mutant growth inhibition, hits give high values
# Method in brief: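 A genetically defined yeast mutant impaired in DNA damage repair was treated with test compounds, then its growth was measured against cultures receiving vehicle alone.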
# [17] = at 5.0 µM (retest, dose inferred, filed as 0.5)
# [18] = at 50.0 µM (retest, dose inferred, filed as 5.0)
smiles,measurement,setting,value
CCN(CC)CC[n+]1ccc2c(C)c3[nH]c4ccc(O)cc4c3c(C)c2c1,growth inhibition,[1]; at 1.2 µM,13%
same,growth inhibition,[1]; at 3.7 µM,41%
same,growth inhibition,[1]; at 11.0 µM,67%
same,growth inhibition,[1]; at 33.0 µM,87% (active)
same,growth inhibition,[1]; at 100.0 µM,95% (active)
same,growth inhibition,[2]; at 1.2 µM,0%
same,growth inhibition,[2]; at 3.7 µM,-1%
same,growth inhibition,[2]; at 11.0 µM,3%
same,growth inhibition,[2]; at 33.0 µM,4%
same,growth inhibition,[2]; at 100.0 µM,8%
same,growth inhibition,[3]; at 1.2 µM,4%
same,growth inhibition,[3]; at 3.7 µM,16%
same,growth inhibition,[3]; at 11.0 µM,46%
same,growth inhibition,[3]; at 33.0 µM,88% (active)
same,growth inhibition,[3]; at 100.0 µM,91% (active)
same,growth inhibition,[4]; at 1.2 µM,0%
same,growth inhibition,[4]; at 3.7 µM,-1%
same,growth inhibition,[4]; at 11.0 µM,0%
same,growth inhibition,[4]; at 33.0 µM,3%
same,growth inhibition,[4]; at 100.0 µM,8%
same,growth inhibition,[5]; at 1.2 µM,13%
same,growth inhibition,[5]; at 3.7 µM,42%
same,growth inhibition,[5]; [17],36%
same,growth inhibition,[5]; at 11.0 µM,72% (active)
same,growth inhibition,[5]; at 33.0 µM,89% (active)
same,growth inhibition,[5]; [18],87% (active)
same,growth inhibition,[5]; at 50.0 µM,95% (active)
same,growth inhibition,[5]; at 100.0 µM,93% (active)
same,growth inhibition,[6]; at 1.2 µM,-2%
same,growth inhibition,[6]; at 3.7 µM,-13%
same,growth inhibition,[6]; [17],9%
same,growth inhibition,[6]; at 11.0 µM,9%
same,growth inhibition,[6]; at 33.0 µM,8%
same,growth inhibition,[6]; [18],4%
same,growth inhibition,[6]; at 50.0 µM,-11.9%
same,growth inhibition,[6]; at 100.0 µM,43%
same,growth inhibition,[7]; at 1.2 µM,-3%
same,growth inhibition,[7]; at 3.7 µM,-5%
same,growth inhibition,[7]; at 11.0 µM,3%
same,growth inhibition,[7]; at 33.0 µM,3%
same,growth inhibition,[7]; at 100.0 µM,60%
same,growth inhibition,[8]; [17],4%
same,growth inhibition,[8]; [18],13%
same,growth inhibition,[8]; at 50.0 µM,1.5%
same,growth inhibition,[9]; at 1.2 µM,-8%
same,growth inhibition,[9]; at 3.7 µM,-4%
same,growth inhibition,[9]; at 11.0 µM,-8%
same,growth inhibition,[9]; at 33.0 µM,-8%
same,growth inhibition,[9]; at 100.0 µM,16%
same,growth inhibition,[10]; [17],-2%
same,growth inhibition,[10]; [18],18%
same,growth inhibition,[10]; at 50.0 µM,-21.6%
same,growth inhibition,[11]; at 1.2 µM,-10%
same,growth inhibition,[11]; at 3.7 µM,3%
same,growth inhibition,[11]; [17],8%
same,growth inhibition,[11]; at 11.0 µM,-5%
same,growth inhibition,[11]; at 33.0 µM,-7%
same,growth inhibition,[11]; [18],6%
same,growth inhibition,[11]; at 50.0 µM,-14.8%
same,growth inhibition,[11]; at 100.0 µM,2%
same,growth inhibition,[12]; at 1.2 µM,0%
same,growth inhibition,[12]; at 3.7 µM,0%
same,growth inhibition,[12]; at 11.0 µM,-1%
same,growth inhibition,[12]; at 33.0 µM,2%
same,growth inhibition,[12]; at 100.0 µM,26%
same,growth inhibition,[13]; at 1.2 µM,-4%
same,growth inhibition,[13]; at 3.7 µM,3%
same,growth inhibition,[13]; at 11.0 µM,1%
same,growth inhibition,[13]; at 33.0 µM,9%
same,growth inhibition,[13]; at 100.0 µM,68%
same,growth inhibition,[14]; at 1.2 µM,-2%
same,growth inhibition,[14]; at 3.7 µM,-1%
same,growth inhibition,[14]; at 11.0 µM,6%
same,growth inhibition,[14]; at 33.0 µM,9%
same,growth inhibition,[14]; at 100.0 µM,31%
same,growth inhibition,[15]; [17],7%
same,growth inhibition,[15]; [18],19%
same,growth inhibition,[15]; at 50.0 µM,27.8%
same,growth inhibition,[16]; at 1.2 µM,-2%
same,growth inhibition,[16]; at 3.7 µM,-2%
same,growth inhibition,[16]; at 11.0 µM,3%
same,growth inhibition,[16]; at 33.0 µM,12%
same,growth inhibition,[16]; at 100.0 µM,58%
O=[N+]([O-])C(=C(Sc1ccccc1)Sc1ccccc1)C(Cl)=C(Cl)Cl,growth inhibition,[1]; at 1.2 µM,14%
same,growth inhibition,[1]; at 3.7 µM,30%
same,growth inhibition,[1]; at 11.0 µM,45%
same,growth inhibition,[1]; at 33.0 µM,56%
same,growth inhibition,[1]; at 100.0 µM,59%
same,growth inhibition,[2]; at 1.2 µM,3%
same,growth inhibition,[2]; at 3.7 µM,13%
same,growth inhibition,[2]; at 11.0 µM,25%
same,growth inhibition,[2]; at 33.0 µM,36%
same,growth inhibition,[2]; at 100.0 µM,41%
same,growth inhibition,[3]; at 1.2 µM,9%
same,growth inhibition,[3]; at 3.7 µM,20%
same,growth inhibition,[3]; at 11.0 µM,36%
same,growth inhibition,[3]; at 33.0 µM,49%
same,growth inhibition,[3]; at 100.0 µM,48%
same,growth inhibition,[4]; at 1.2 µM,2%
same,growth inhibition,[4]; at 3.7 µM,17%
same,growth inhibition,[4]; at 11.0 µM,44%
same,growth inhibition,[4]; at 33.0 µM,59%
same,growth inhibition,[4]; at 100.0 µM,74% (active)
same,growth inhibition,[5]; at 1.2 µM,4%
same,growth inhibition,[5]; at 3.7 µM,8%
same,growth inhibition,[5]; [17],5%
same,growth inhibition,[5]; at 11.0 µM,23%
same,growth inhibition,[5]; at 33.0 µM,46%
same,growth inhibition,[5]; [18],53%
same,growth inhibition,[5]; at 50.0 µM,19.6%
same,growth inhibition,[5]; at 100.0 µM,50%
same,growth inhibition,[6]; at 1.2 µM,12%
same,growth inhibition,[6]; at 3.7 µM,26%
same,growth inhibition,[6]; [17],22%
same,growth inhibition,[6]; at 11.0 µM,37%
same,growth inhibition,[6]; at 33.0 µM,46%
same,growth inhibition,[6]; [18],26%
same,growth inhibition,[6]; at 50.0 µM,46.5%
same,growth inhibition,[6]; at 100.0 µM,46%
same,growth inhibition,[7]; at 1.2 µM,4%
same,growth inhibition,[7]; at 3.7 µM,7%
same,growth inhibition,[7]; at 11.0 µM,19%
same,growth inhibition,[7]; at 33.0 µM,27%
same,growth inhibition,[7]; at 100.0 µM,28%
same,growth inhibition,[8]; [17],2%
same,growth inhibition,[8]; [18],53%
same,growth inhibition,[8]; at 50.0 µM,62.6%
same,growth inhibition,[9]; at 1.2 µM,4%
same,growth inhibition,[9]; at 3.7 µM,16%
same,growth inhibition,[9]; at 11.0 µM,26%
same,growth inhibition,[9]; at 33.0 µM,37%
same,growth inhibition,[9]; at 100.0 µM,32%
same,growth inhibition,[10]; [17],44%
same,growth inhibition,[10]; [18],33%
same,growth inhibition,[10]; at 50.0 µM,32.8%
same,growth inhibition,[11]; at 1.2 µM,6%
same,growth inhibition,[11]; at 3.7 µM,18%
same,growth inhibition,[11]; [17],-1%
same,growth inhibition,[11]; at 11.0 µM,33%
same,growth inhibition,[11]; at 33.0 µM,45%
same,growth inhibition,[11]; [18],59%
same,growth inhibition,[11]; at 50.0 µM,60.2%
same,growth inhibition,[11]; at 100.0 µM,50%
same,growth inhibition,[12]; at 1.2 µM,1%
same,growth inhibition,[12]; at 3.7 µM,15%
same,growth inhibition,[12]; at 11.0 µM,39%
same,growth inhibition,[12]; at 33.0 µM,59%
same,growth inhibition,[12]; at 100.0 µM,73% (active)
same,growth inhibition,[13]; at 1.2 µM,8%
same,growth inhibition,[13]; at 3.7 µM,19%
same,growth inhibition,[13]; at 11.0 µM,40%
same,growth inhibition,[13]; at 33.0 µM,60%
same,growth inhibition,[13]; at 100.0 µM,74% (active)
same,growth inhibition,[14]; at 1.2 µM,13%
same,growth inhibition,[14]; at 3.7 µM,24%
same,growth inhibition,[14]; at 11.0 µM,58%
same,growth inhibition,[14]; at 33.0 µM,76% (active)
same,growth inhibition,[14]; at 100.0 µM,78% (active)
same,growth inhibition,[15]; [17],12%
same,growth inhibition,[15]; [18],71% (active)
same,growth inhibition,[15]; at 50.0 µM,59.5%
same,growth inhibition,[16]; at 1.2 µM,15%
same,growth inhibition,[16]; at 3.7 µM,43%
same,growth inhibition,[16]; at 11.0 µM,66%
same,growth inhibition,[16]; at 33.0 µM,76% (active)
same,growth inhibition,[16]; at 100.0 µM,74% (active)
